Growth data for 13 molecules are collected here from PubChem BioAssay (NCI).

The panel holds about 83,000 compounds, 20% with a hit somewhere; the sample as a whole holds those more often.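 The test compound was applied at a single concentration to cells in 96-well plates for 48 hours, and percent growth was recorded.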 A number with no mark means an inactive call. Activity calls are given as the source filed them. The calls were made as follows: active = growth percent below 10; inactive = the rest.

Some test systems named below: HCT-15 colon; HT29 colon; SNB-75 CNS; SNB-19 CNS; U251 CNS; PC-3 prostate; SK-MEL-5 melanoma; UACC-62 melanoma; SK-MEL-28 melanoma; LOX IMVI melanoma.
Common to all, as to assay: NCI-60 one-dose screen, 48 h (100 = growth as untreated, 0 = no growth, -100 = all killed)
Settings in all cases: 10 µM

Turning to `Oc1cccc(-c2nc3sccn3c2-c2ccncn2)c1`, the growth in the assay on HCT-15 colon was 93.2%; in the assay with HT29 colon, 54.8%; in the assay on SNB-75 CNS, 39.4%; in the assay with SNB-19 CNS, 111%; in the assay on U251 CNS, 114%; with PC-3 prostate it was 84.6%. In addition, the growth is 90.6% in the assay on SK-MEL-5 melanoma, 14.5% with UACC-62 melanoma and 33.9% in the assay on SK-MEL-28 melanoma.
As for `COc1ccc(/C=C/C(=O)C(=O)/C=C/c2ccc(OC)c(OC)c2)cc1OC`, the growth in the assay with HCT-15 colon was -3.56% (active); in the assay with HT29 colon, -35.2% (active); with SNB-75 CNS, 64.9%; with SNB-19 CNS it was 33.1%; in the assay on U251 CNS, 6.4% (active); in the assay on PC-3 prostate, 43.6%. Besides, the growth in the assay on SK-MEL-5 melanoma is 77.9%; in the assay with UACC-62 melanoma, -10.8% (active); in the assay on LOX IMVI melanoma it was -66.4% (active); in the assay on SK-MEL-28 melanoma it was -9.43% (active).
In the case of `CCOC(=O)c1cc(C(=O)c2cc(OC)cc(OC)c2)n2nc(C)ccc12`, the growth in the assay with HCT-15 colon is 32.2%; in the assay on HT29 colon, 3.72% (active); with SNB-75 CNS, 18%; in the assay with SNB-19 CNS, 39.4%; with U251 CNS it was 23.1%; with PC-3 prostate, 25%. In addition, the growth with SK-MEL-5 melanoma was 30.6%; with UACC-62 melanoma, 46.7%; in the assay with LOX IMVI melanoma, 48.7%; in the assay with SK-MEL-28 melanoma, 78.7%.
With `NC1=NC(c2ccccc2)C2=C(N1)/C(=C/c1ccccc1)CCC2` (stereo not drawn), the growth was 84.9% with HCT-15 colon; 32.2% with HT29 colon; 85.6% with SNB-75 CNS; 97.5% in the assay with SNB-19 CNS; 34.8% with U251 CNS; 78.7% with PC-3 prostate. Moreover, the growth in the assay on SK-MEL-5 melanoma was 98.9%; in the assay on UACC-62 melanoma, 77.5%; in the assay with LOX IMVI melanoma, -4.8% (active); with SK-MEL-28 melanoma, 102%.
For `COc1ccc(-c2cc(-c3ccc(Cl)cc3)nc(SCCCC(=O)NO)n2)cc1OC`, the growth in the assay with HCT-15 colon was -4% (active); in the assay with HT29 colon it was 6.66% (active); in the assay on SNB-75 CNS it was 2.56% (active); in the assay on SNB-19 CNS, 14.8%; in the assay with U251 CNS, 12.4%; in the assay with PC-3 prostate it was -5.41% (active). Also, the growth in the assay with SK-MEL-5 melanoma is -55.9% (active); with UACC-62 melanoma, -60.1% (active); in the assay with LOX IMVI melanoma, -64.8% (active); with SK-MEL-28 melanoma, 20.5%.
With `COc1ccc(-c2csc(NC(=O)c3ccc(Cc4n[nH]c(=O)c5cccnc45)cc3)n2)cc1`, the growth with HCT-15 colon was 85.8%; with HT29 colon it was 104%; in the assay on SNB-75 CNS it was 82.6%; in the assay on SNB-19 CNS, 89.8%; with U251 CNS it was 99.1%; in the assay on PC-3 prostate, 77.9%. Moreover, the growth is 85.7% with SK-MEL-5 melanoma, 74.5% in the assay on UACC-62 melanoma, 90.3% in the assay on LOX IMVI melanoma and 95.2% with SK-MEL-28 melanoma.
Regarding `C[C@@H](O)[C@H]1C(=O)N2C(C(=O)O)=C(SCCN=CN)C[C@H]12`, the growth in the assay on HCT-15 colon was 8.86% (active); in the assay with HT29 colon it was -3.23% (active); in the assay with SNB-75 CNS it was 0.941% (active); with SNB-19 CNS it was 8.6% (active); with U251 CNS it was 2.44% (active); in the assay on PC-3 prostate, 1.74% (active). Also, the growth was -87.2% (active) in the assay with SK-MEL-5 melanoma, -38.8% (active) with UACC-62 melanoma, -42.6% (active) in the assay on LOX IMVI melanoma and -41.3% (active) in the assay with SK-MEL-28 melanoma.
For the molecule `COc1cccc(CNc2cccc3cn[nH]c23)c1O`, the growth with HCT-15 colon was 93.4%; with HT29 colon, 99.7%; with SNB-75 CNS it was 82%; in the assay with SNB-19 CNS, 96.5%; with U251 CNS, 92.9%; with PC-3 prostate it was 84.5%. The growth is 82.2% in the assay on SK-MEL-5 melanoma, 85.6% with UACC-62 melanoma, 90.4% in the assay on LOX IMVI melanoma and 100% in the assay with SK-MEL-28 melanoma.
Turning to `COc1ccc(C(=O)COc2cccc(/C=C3\Cc4ccccc4C3=O)c2)cc1`, the growth in the assay with HCT-15 colon is 85.6%; in the assay on HT29 colon, 82.1%; in the assay with SNB-75 CNS, 46.8%; in the assay with SNB-19 CNS, 90.8%; with U251 CNS, 82.6%; in the assay on PC-3 prostate, 82%. Moreover, the growth with SK-MEL-5 melanoma is 67.3%; with UACC-62 melanoma, 61.3%; in the assay on LOX IMVI melanoma it was 90.3%; in the assay on SK-MEL-28 melanoma, 103%.
`CCCCCCCCCCOC(c1ccccc1)c1ccccc1`: the growth in the assay on HCT-15 colon was 81.1%; in the assay on HT29 colon, 66.7%; in the assay with SNB-75 CNS it was 95.1%; in the assay on SNB-19 CNS, 96%; with U251 CNS, 94.2%; in the assay with PC-3 prostate it was 83.5%. Besides, the growth with SK-MEL-5 melanoma was 104%; in the assay with UACC-62 melanoma it was 81.5%; in the assay with LOX IMVI melanoma, 79.6%; with SK-MEL-28 melanoma, 96.2%.
As to `CSc1nc(S(C)(=O)=O)nc2[nH]c(=O)[nH]c12`, the growth with HCT-15 colon was 94.9%; in the assay with HT29 colon, 99.5%; with SNB-75 CNS, 97%; in the assay with SNB-19 CNS, 99.8%; in the assay on U251 CNS it was 105%; in the assay on PC-3 prostate, 106%. Further, the growth with SK-MEL-5 melanoma is 103%; in the assay on UACC-62 melanoma, 98.9%; in the assay on SK-MEL-28 melanoma it was 126%.
For `O=C1/C(=C/c2ccc([N+](=O)[O-])s2)Oc2cc(Cl)ccc21`, the growth with HCT-15 colon was 0.579% (active); in the assay on HT29 colon, -4.42% (active); in the assay with SNB-75 CNS, 58.8%; in the assay on SNB-19 CNS it was 2.32% (active); in the assay with U251 CNS it was -58% (active); in the assay with PC-3 prostate, -73% (active). Also, the growth in the assay on SK-MEL-5 melanoma was 17.6%; with UACC-62 melanoma it was -37.7% (active); with LOX IMVI melanoma, -78.4% (active); with SK-MEL-28 melanoma, -29.2% (active).
For `O=[N+]([O-])c1ccc2ncccc2c1Cl`, the growth in the assay on HCT-15 colon is 13.2%; in the assay on HT29 colon, 9.81% (active); in the assay with SNB-75 CNS, 73.9%; in the assay on SNB-19 CNS, 62.7%; in the assay on U251 CNS, 35.9%; in the assay with PC-3 prostate it was 38.5%. In addition, the growth was 89.3% in the assay on SK-MEL-5 melanoma, 54.7% with UACC-62 melanoma, 20.9% in the assay with LOX IMVI melanoma and 76.2% in the assay on SK-MEL-28 melanoma.
